The whole screen tested about 290,000 compounds, of which about 27,000 (9.3%) were called active. Shown is part of a subset that was picked to be rich in actives. A number with no mark means an inactive call. Rule as the data show it: active = inhibition mostly above about 28% (no sharp cut-off); inactive = mostly below about 43%.
Test: A qHTS for Small Molecule Inhibitors of Shiga Toxin; also: 0% is about no effect
Conditions: Vero cells, Shiga toxin protein synthesis inhibition reporter; at 38.7 µM, active compounds read high
For `Cc1cc(C)n(CC(O)COc2ccc(C(C)(C)C)cc2)n1` (stereo not drawn), the inhibition was -1.13%. `Cc1cccc(C(=O)Nc2nnc(S(=O)(=O)N3CCCCCC3)s2)c1` showed an inhibition of 13.6%. `COc1ccc(CN2CCC(=O)c3ccccc3S2(=O)=O)cc1` showed an inhibition of -3.72%. `Cc1cc(S(=O)(=O)NCc2ccccn2)c(Cl)cc1Cl` gave an inhibition of -4.73%. Molecule `CC(=O)NCC(=O)N1CCC(n2nccc2NC(=O)CCCc2ccccc2)CC1` has an inhibition of 30.2%. For `CC(C)[C@H](NC(=O)N1CC(=O)Nc2ccccc21)C(=O)N[C@@H](Cc1c[nH]c2ccccc12)C(=O)O`, the inhibition was -8.09%. In the case of `Cc1snc(SCc2c(F)cccc2Cl)c1C#N`, the inhibition is reported as -6.99%. With `Cc1ccc2c(c1)NCC(C(=O)NC1CCC(C)CC1)O2` (stereo not drawn) the inhibition was 64.8% (active). With `CCn1c(SCC(=O)Nc2ccc(S(=O)(=O)Nc3onc(C)c3C)cc2)nnc1-c1ccccc1` the inhibition was -13.6%. For `COc1ccc(-n2cnc3cc(C(=O)NC4CCCC4)ccc32)cc1`, the inhibition was -10.6%. For `O=Cc1ccc(Oc2cccc(C(F)(F)F)c2)nc1`, the inhibition was 12.2%. Work on `CN(C)N1C(N)=C(C#N)C(c2ccc(Br)cc2)C2=C1CCCC2=O` (stereo not drawn) yielded an inhibition of -14.3%. Molecule `CCSc1nc2sc3c(c2c(=O)n1-c1ccc(C)cc1)CCN(C)C3` has an inhibition of -6.21%. `CC1(C(=O)NCCc2c[nH]c3ccccc23)C=CC2(CCCCC2)N1C(=O)c1ccccc1` (stereo not drawn) showed an inhibition of 14.3%. For `COc1ccccc1N1CCN(c2ncnc3sc(C)c(-c4ccccc4)c23)CC1`, the inhibition was 54.8%. Molecule `N#Cc1cccc(CN2CCC(=O)N(CCO)CC2)c1` has an inhibition of 2.03%. For `COc1ccc(N(C)C(=O)C2CCN(S(=O)(=O)c3cccc4nsnc34)CC2)cc1`, the inhibition was 8.11%. In the case of `CCOc1ccc(C(O)Cc2nc3ccccc3n2C)cc1` (stereo not drawn), the inhibition is reported as 61.7% (active). In the case of `NNC(=O)COc1ccc(C2SCCS2)cc1`, the inhibition is reported as 20.4%. With `COCCOC(=O)C1=C(C)NC(=O)NC1c1cc2c(cc1Br)OCO2` (stereo not drawn) the inhibition was 13.8%. In the case of `CC(=O)NCCC(=O)Nc1nc(-c2ccc3c(c2)OCCO3)cs1`, the inhibition is reported as 50% (active). With `O=C(/C=C/NCc1ccc(F)cc1)c1ccccc1` the inhibition was 61.7% (active). For `CN(C)S(=O)(=O)c1cccc(NC(=S)NCc2ccc3c(c2)OCO3)c1`, the inhibition was -10.4%. With `Cc1cc(C)c(OCC(=O)N(Cc2cccs2)C2CCS(=O)(=O)C2)c(C)c1` (stereo not drawn) the inhibition was 12.7%. For `COc1ccc(NC(=O)c2sc(N)nc2-c2ccccc2)cc1`, the inhibition was 9.77%. For `CCCCn1c(-c2cccc(C)c2)nc2cc3[nH]c(=O)c(C(C)C)nc3cc21`, the inhibition was 9.49%. With `O=C(c1cnn(-c2ccc(Cl)cc2)c1)c1ccccc1O` the inhibition was 59.4% (active). In the case of `Cc1cc(S(=O)(=O)N2CCOCC2)ccc1OCC(=O)Nc1cccc(C(F)(F)F)c1`, the inhibition is reported as -13.1%. Work on `CC(C)C[C@H](NC(=O)C1CC(=O)N(c2ccc3c(c2)OCCO3)C1)C(=O)NC1CCCC1` (stereo partly drawn) yielded an inhibition of -4.71%. Molecule `Cc1cccc(C(=O)NNC(=O)c2cccc([N+](=O)[O-])c2)c1` has an inhibition of 3.18%. For `CC(C)(C)c1ccc(SCCc2ccncc2)cc1`, the inhibition was 69.1% (active). `COC(=O)c1ccccc1NC(=O)C1CCN(C(=O)N2CCOc3ccccc32)CC1` gave an inhibition of 8.07%. `Cc1cc(C)nc(N/N=C/c2c(C)oc3ccccc23)n1` gave an inhibition of 29.2%. Molecule `Cc1cccc(N2CCN(C(=O)CCS(=O)(=O)c3ccc4c(c3)NC(=O)C(C)S4)CC2)c1C` (stereo not drawn) has an inhibition of -11.3%. Molecule `CC(=O)Nc1ccc(S(=O)(=O)Nc2nc(-c3ccc(C(C)(C)C)cc3)cs2)cc1` has an inhibition of -13.5%. In the case of `Cc1ccc2cc(C#N)c(SCC(=O)NCC3CCCO3)nc2c1C` (stereo not drawn), the inhibition is reported as -7.12%. `COc1ccc(C(=O)NC2CC(C)(C)Cc3c2cnn3-c2ccccc2)c(OC)c1` (stereo not drawn) gave an inhibition of -3.27%. With `CC(c1ccco1)N(C(=O)Nc1ccccc1)C1CCCCC1` (stereo not drawn) the inhibition was 71.5%. For `O=C(Nc1ccccc1F)c1ccc(Cn2cc(Br)cn2)cc1`, the inhibition was 71.1% (active). For `O=C(Cn1c(COc2ccccc2)nc2ccccc21)Nc1cc(Cl)c(Cl)cc1Cl`, the inhibition was 3.93%. With `COc1ccc(-c2c(C#Cc3ccccc3)c3ccccc3n2C)cc1` the inhibition was 43.7% (active). With `Cc1oc2cc3oc(=O)ccc3cc2c1C` the inhibition was 40.7% (active). `Oc1[nH]c2ccc(Br)cc2c1N=Nc1nn[nH]n1` gave an inhibition of 2.43%. In the case of `Cc1ccc(C2=Nc3c(ccc4ccccc34)C(c3ccncc3)=NN2)cc1`, the inhibition is reported as 5.77%. `COc1cccc(C(=O)N2CCC(n3nccc3NC(=O)C3CCOC3)CC2)c1` (stereo not drawn) gave an inhibition of -9.25%. With `CCOC(=O)C1CCN(S(=O)(=O)c2c(C)noc2C)CC1` the inhibition was 30.7%. With `c1ccc2sc(NN=C3CCCC3)nc2c1` the inhibition was 72.4% (active). Work on `Cc1cccn2c(=O)c(C=O)c(Nc3ccc(S(N)(=O)=O)cc3)nc12` yielded an inhibition of 3.64%. In the case of `CC(=O)Nc1ccc(C(=O)N(C2=NC(C)CS2)c2ccc(Cl)cc2)cc1` (stereo not drawn), the inhibition is reported as 32.9%. `O=C(c1ccco1)N1CCN(C(=O)c2ccc(COc3ccc(F)cc3)o2)CC1` showed an inhibition of 2.42%. For `Cc1ccc(SCCC(=O)NC(C(C)C)C(C)C)cc1`, the inhibition was -4.72%. `CC(C)c1ccc(S(=O)(=O)N2CCN(C(=O)c3ccc(N4CCCC4)c([N+](=O)[O-])c3)CC2)cc1` gave an inhibition of 25.8%. In the case of `CC(C)[C@H](NC(=O)N1CCn2c1nc1ccccc12)C(=O)NC1CC1`, the inhibition is reported as 25.9%. In the case of `Cc1[nH]n(-c2ccc(Cl)cc2)c(=O)c1/C=N/n1c(C)nc2ccccc2c1=O`, the inhibition is reported as 38.2%. Work on `CS(=O)(=O)Nc1cccc(C2=NN(S(=O)(=O)c3ccccc3)C(c3cccs3)C2)c1` (stereo not drawn) yielded an inhibition of -11%. For `Cc1cc(C)nc(NC(=O)Nc2ccccc2C(F)(F)F)n1`, the inhibition was 59.8% (active). Work on `COc1ccc(CCN2CC(C(=O)NCCN3CCNC3=O)CCC2=O)cc1` (stereo not drawn) yielded an inhibition of 1.29%. With `COCCNC(=S)c1ccc(OC)cc1` the inhibition was 13%.

Source: PubChem BioAssay AID2315 (National Center for Advancing Translational Sciences (NCATS), 2010)
